Bioassay records: PubChem, several laboratories
Peg3 promoter = Peg3 promoter activity inhibition; HeLa PEG-Prom luciferase reporter, luminescence, overnight; hit rate 1.7% among 360,000; inhibition, % at 20 µM;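 active means inhibition of at least 50% at 20 µM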
MITF TRPM1 inh = MITF TRPM1 promoter inhibition in SK-MEL-5 cells. SK-MEL-5 TRPM1 promoter luciferase, 24 h. inhibition, % at 12.5 µM. hit rate 0.83% among 330,000. AID 488899;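 active means mean inhibition across replicates of 60% or more, whatever share of single replicates reaches that level; inconclusive means some that reach 60%, reason not given; inactive means mean inhibition across replicates below 60%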
Shn3 inh set2 = reduces Shn3 3'UTR luciferase signal in osteoblasts | AID 588674 | inhibition, % at 12.5 µM | Clone20 osteoblast Shn3 3'UTR firefly luciferase, 24 h | hit rate 0.52% among 360,000;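 active means mean inhibition of at least 75% with every replicate also reaching 75%; inconclusive means mean inhibition at least 75% but some replicate below; inactive means mean inhibition below 75%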;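 further: 0% = median of neutral control wells and 100% = pilot-screen positive control compound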
TROY NFkB inh = inhibitors of TROY-dependent NF-kB signaling. inhibition, % at 10 µM. Q293 LMP1-TROYcd NF-kB luciferase reporter, 4 h. AID 1347056. hit rate 0.98% among 360,000;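 active means compounds whose plate-normalised and pattern-corrected inhibition of the luciferase reporter signal at the single screening dose is 50% or more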
TWEAK Fn14 block = TWEAK-Fn14 signaling inhibition. inhibition, % at 10 µM. TWEAK-stimulated Fn14 reporter cells, luciferase luminescence, 8 h. hit rate 2% among 360,000; in the data active means inhibition above about 50%
LMP1 NFkB inh = reduces LMP1-driven NF-kappaB luciferase signal. LMP1-induced NF-kappaB luciferase reporter cells, luminescence. inhibition, % at 12.5 µM. hit rate 0.69% among 350,000. AID 504558; in the data active means inhibition above about 41%; inconclusive means no clear call, values can overlap the other calls;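 further: 0% = neutral control wells and 100% = reference inhibitor control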
* marks the source's active call; other numbers are inactive results. In the library only some 4.1% were active in any assay of this set; here they are far more common.

Screening Cc1ccccc1N(C(=O)c1snc(C(N)=O)c1N)C(C(=O)NCc1ccccc1)c1ccc(O)cc1 (stereo unspecified) returned Peg3 promoter 49, MITF TRPM1 inh 6, Shn3 inh set2 25, TROY NFkB inh -5, TWEAK Fn14 block 12 and LMP1 NFkB inh -2.
For CCCCCc1c(-c2ccc(Br)cc2)ncn1CCc1ccccc1OC the results were TROY NFkB inh 0 and TWEAK Fn14 block 2.
For O=C(NCc1ccccn1)C1CCCN(S(=O)(=O)c2cc(Cl)ccc2Cl)C1 (stereo unspecified) the results were Peg3 promoter 99*, MITF TRPM1 inh 98*, Shn3 inh set2 78, TROY NFkB inh -14, TWEAK Fn14 block 3 and LMP1 NFkB inh -40.
For CC1CC1C(=O)OCC(=O)Nc1cccc([N+](=O)[O-])c1 (stereo unspecified) the results were Peg3 promoter -43, MITF TRPM1 inh 5, Shn3 inh set2 10, TROY NFkB inh -52, TWEAK Fn14 block -2 and LMP1 NFkB inh 3.
For CN(C(=O)c1cccc(NC(=O)C2CCCN(C(=O)OC(C)(C)C)C2)c1)C1CCCC1 (stereo unspecified) the results were Peg3 promoter -1, MITF TRPM1 inh 20, Shn3 inh set2 25, TROY NFkB inh 19, TWEAK Fn14 block 4 and LMP1 NFkB inh 6.
Nn1c(SCC(=O)Nc2nccs2)nnc1-c1cccnc1 was read as Peg3 promoter -2, MITF TRPM1 inh -1, Shn3 inh set2 5, TROY NFkB inh 7, TWEAK Fn14 block 1 and LMP1 NFkB inh -3.
For COCCn1c(C)cc(C(=O)COC(=O)c2cccnc2SC)c1C the results were Peg3 promoter -154, MITF TRPM1 inh 11, Shn3 inh set2 -8, TROY NFkB inh 69*, TWEAK Fn14 block 68* and LMP1 NFkB inh 7.
Screening Cc1ccc(NC(=O)c2ccc3c(c2)OCCO3)cc1S(=O)(=O)Nc1cccc(Cl)c1 returned Peg3 promoter -110, MITF TRPM1 inh 2, Shn3 inh set2 -46, TROY NFkB inh 59*, TWEAK Fn14 block 62* and LMP1 NFkB inh 7.
`Cc1ccccc1NC(=O)c1ccc(F)c(S(=O)(=O)N2CCN(c3ccccn3)CC2)c1` gave Peg3 promoter -7, MITF TRPM1 inh 13, Shn3 inh set2 57, TROY NFkB inh 16, TWEAK Fn14 block 34 and LMP1 NFkB inh 14.
`Cc1ccc2nc(-c3cccnc3)oc2c1` gave Peg3 promoter -234, MITF TRPM1 inh -85, Shn3 inh set2 -29, TROY NFkB inh -70, TWEAK Fn14 block -2 and LMP1 NFkB inh -23.
`Cc1cccc(NC(=O)NCC2CCN(c3ccc(S(=O)(=O)N4CCOCC4)cc3)CC2)c1` gave Peg3 promoter 7, MITF TRPM1 inh -6, Shn3 inh set2 5, TROY NFkB inh 54*, TWEAK Fn14 block -6 and LMP1 NFkB inh -4.
`COc1ccc(/C=C2\Cc3ccccc3C2=O)cc1OC` gave Peg3 promoter -38, MITF TRPM1 inh -5, Shn3 inh set2 -16, TROY NFkB inh -66, TWEAK Fn14 block -5 and LMP1 NFkB inh 2.
For Cc1ccc(S(=O)(=O)N2CCN(c3ccc(C(=O)N4CCOCC4)cc3[N+](=O)[O-])CC2)cc1 the results were Peg3 promoter 18, MITF TRPM1 inh 3, Shn3 inh set2 41, TROY NFkB inh 7, TWEAK Fn14 block -2 and LMP1 NFkB inh -9.
`COc1ccc(Nc2ccnc(Nc3ccc(OC)cc3)n2)cc1` gave Peg3 promoter 47, MITF TRPM1 inh -31, Shn3 inh set2 31, TROY NFkB inh 24, TWEAK Fn14 block 64* and LMP1 NFkB inh -11.
For CCC(=O)N1CCN(c2ccc(NC(=O)c3ccc([N+](=O)[O-])o3)cc2Cl)CC1 the results were Peg3 promoter 114*, MITF TRPM1 inh 87*, Shn3 inh set2 96*, TROY NFkB inh -10, TWEAK Fn14 block 17 and LMP1 NFkB inh -48.
For CC(C)(C)c1ccc(-c2nc(C#N)c(N3CCC(C(N)=O)CC3)o2)cc1 the results were Peg3 promoter -13, MITF TRPM1 inh -3, Shn3 inh set2 8, TROY NFkB inh 10, TWEAK Fn14 block -27 and LMP1 NFkB inh -1.
Screening O=C(COc1cc2oc(=O)c3c(c2cc1Cl)CCC3)NCc1ccccn1 returned Peg3 promoter -8, MITF TRPM1 inh -5, Shn3 inh set2 -17, TROY NFkB inh -6, TWEAK Fn14 block 6 and LMP1 NFkB inh -6.
O=C(NCc1cccnc1)/C(=C\c1ccc(-c2ccc(Cl)c(Cl)c2)o1)S(=O)(=O)c1ccccc1 was read as Peg3 promoter 102*, MITF TRPM1 inh 90*, Shn3 inh set2 98*, TROY NFkB inh 89*, TWEAK Fn14 block 105* and LMP1 NFkB inh 87*.
For Cc1cc(NC(=O)C2CCCCC2C(=O)O)ccc1NC(=O)c1ccccc1 (stereo unspecified) the results were Peg3 promoter 8, MITF TRPM1 inh 2, Shn3 inh set2 -14, TROY NFkB inh 12, TWEAK Fn14 block 5 and LMP1 NFkB inh -4.
`Cc1ccc(CS(=O)(=O)c2ncc(Cl)c(C(=O)Nc3ccc(OC(F)F)cc3)n2)cc1` gave Peg3 promoter 106*, MITF TRPM1 inh 81*, Shn3 inh set2 94*, TROY NFkB inh 79*, TWEAK Fn14 block 83* and LMP1 NFkB inh inconclusive.
O=C(COC(=O)c1n[nH]c2ccccc12)Nc1cccc(S(=O)(=O)N2CCOCC2)c1 was read as Peg3 promoter 10, MITF TRPM1 inh -5, Shn3 inh set2 0, TROY NFkB inh 8, TWEAK Fn14 block 1 and LMP1 NFkB inh -6.
`COc1ccc(/C=C/C(=O)NC(=S)NNC(=O)c2cnccn2)cc1` gave Peg3 promoter 52*, MITF TRPM1 inh 47, Shn3 inh set2 94*, TROY NFkB inh 17, TWEAK Fn14 block -22 and LMP1 NFkB inh 30.
Screening COc1cccc(Nc2nc(C(N)CO)cs2)n1 (stereo unspecified) returned Peg3 promoter 6, Shn3 inh set2 -46, TROY NFkB inh 4 and TWEAK Fn14 block -10.
Screening Cc1cc([N+](=O)[O-])ccc1NC(=O)CSc1nnc(C)n1C returned Peg3 promoter 1, MITF TRPM1 inh -12, Shn3 inh set2 1, TROY NFkB inh -22, TWEAK Fn14 block 58* and LMP1 NFkB inh -6.
COc1ccc(N2C(=O)CC(Sc3nc(C)cc(C)c3C#N)C2=O)cc1 (stereo unspecified) was read as Peg3 promoter -46, MITF TRPM1 inh -11, Shn3 inh set2 -25, TROY NFkB inh 2, TWEAK Fn14 block -9 and LMP1 NFkB inh 5.
Cc1c(/C(O)=C2/C(=O)C(=O)N(CCN3CCOCC3)C2c2ccco2)cnn1-c1ccccc1 (stereo unspecified) was read as Peg3 promoter -167, MITF TRPM1 inh -14, Shn3 inh set2 -8, TROY NFkB inh 74*, TWEAK Fn14 block 85* and LMP1 NFkB inh 12.
Nc1cccc(-c2nc3cc(S(=O)(=O)c4ccc5oc(-c6cccc(N)c6)nc5c4)ccc3o2)c1 was read as Peg3 promoter 73*, MITF TRPM1 inh 55, Shn3 inh set2 46, TROY NFkB inh -26, TWEAK Fn14 block -12 and LMP1 NFkB inh 14.
`COc1ccccc1NC(=S)N1CCCc2ccccc21` gave Peg3 promoter 17, MITF TRPM1 inh 12, Shn3 inh set2 12, TROY NFkB inh 54*, TWEAK Fn14 block 66* and LMP1 NFkB inh -5.
